# Source: ChEMBL document CHEMBL4513216, “Probing the Open Global Health Chemical Diversity Library for Multistage-Active Starting Points for Next-Generation Antimalarials” (ACS Infect Dis, 2020)
# The whole screen tested about 69,000 compounds, of which about 8,600 (12%) showed an effect of 50% or more. Shown is part of a subset that was picked to be rich in strong results.
# Test system: Plasmodium berghei
# Assay: Screen against P. berghei liver stage (PbLuc), transformed with Luciferase, at 10uM
# Format: functional, HepG2
# Details: tested at 10 uM
row,SMILES,INHIBITION
1,Cc1ccoc1C1=NNC(=CN2CCn3c(nnc3C3CC3)C2)O1,5.97%
2,O=C([C@@H]1CCO[C@@H]2CCN(CCc3ccccc3)C[C@@H]21)N1CCCC1,-101%
3,COCC1Cn2nnc(-c3cnn(C)c3)c2CN1Cc1cccs1 (stereo not drawn),2.58%
4,CSCc1nc(CCNC(=O)c2cnn(C(C)C)c2)cs1,33.4%
5,N#Cc1csc(CN(CC(=O)N2CCCC2)CC2CCCO2)c1 (stereo not drawn),70.9%
6,Cc1cc(CN(C)Cc2ncc(C(C)(C)C)o2)no1,-30.5%
7,CC(C)(C)c1cnc(CNCC2CCCN2c2cccnn2)o1 (stereo not drawn),34.1%
8,O=C(c1ccsc1)N1C[C@@H]2CCN(c3cccnc3)C[C@@H]2C1,77.7%
9,CS(=O)(=O)N1CCOCC12CCN(Cc1ccoc1)CC2,34.5%
10,CC1CN(CC(=O)Nc2ccncc2)CCN1c1nccs1 (stereo not drawn),21.6%
11,CC(C)c1ccc(-n2ncc(C(=O)NCC3COC(C)(C)O3)c2N)cc1 (stereo not drawn),-20.1%
12,CN(C)c1cc(C(=O)N2CCCC2c2cnn(C)c2)ccn1 (stereo not drawn),22.3%
13,Cc1ccnn1CCC(=O)N(Cc1ccsc1)CC(C)C,41.5%
14,O=C1N(c2ccsc2)CCC12CCCN(CC1CC1)C2 (stereo not drawn),57.9%
15,COC[C@@]12CCO[C@@H]1CCN(Cc1ccccc1F)C2,23.5%
16,Cc1ccc(CN2CCC3(CC2)CCN(Cc2ccoc2)CC3)cc1,-34.6%
17,Cc1nc2c(c(=O)n1C)CCN(Cc1cc3cc[nH]c3cn1)CC2,19.8%
18,CSc1ccc(CN(C(=O)c2cc(=O)[nH]c(=O)[nH]2)C2CC2)cc1,59.1%
19,CCOCC1CN(Cc2cnn(C)c2)Cc2nn(C)cc21 (stereo not drawn),18.2%
20,CC(C)(C)n1cc(CNC2CCN(C(=O)c3ccoc3)CC2)cn1,1.75%
21,Cc1noc(C)c1CS(=O)(=O)C(C)C(=O)N(C)c1ccccc1 (stereo not drawn),11.5%
22,COc1ccc(CNC(=O)NCCc2csc(C)n2)cn1,36.1%
23,Cc1ccc(C(=O)N2CC[C@H]3[C@H]2CCN3CC2CCOCC2)cn1,57.9%
24,Cc1ccsc1C(=O)N1CCCn2nnc(Cn3cccn3)c2C1,60.3%
25,COCCn1ccc2c(NC(=O)c3n[nH]c4c3CCC4)cccc21,9.57%
26,O=C(NCc1ccco1)[C@H]1C[C@H]2OCC[C@H]2N(C(=O)c2ccncc2)C1,-15.5%
27,CN1C(=O)CCC12CCC(NCc1ccsc1)CC2 (stereo not drawn),8.74%
28,CCn1nnc2c1C(COC)CN(C(=O)COc1ccccc1)C2 (stereo not drawn),-12.2%
